Shiga toxin inh – A qHTS for Small Molecule Inhibitors of Shiga Toxin; Vero cells, Shiga toxin protein synthesis inhibition reporter; inhibition, % at 38.7 µM; 290,000 compounds, 9.2% hits; in the data active means inhibition mostly above about 28%, no sharp cut-off; inactive means mostly below about 43%; further: 0% is about no effect
SARS PLpro yeast – qHTS of Yeast-based Assay for SARS-CoV PLP; S. cerevisiae expressing SARS-CoV PLpro, growth rescue; Potency, µM (top dose mostly 32.9 µM), without a hit: at the top dose activity, positive = growth rescue, actives largely listed as activators; 330,000 compounds, 0.19% hits; AID 485353, 2010; calls by dose curve; further: potency means the concentration at half of the fitted maximal effect; 0% is about no effect; nearly all actives have a fitted effect of over 55% in size
Cycloheximide cs – Cycloheximide Counterscreen for Small Molecule Inhibitors of Shiga Toxin | cell reporter, cycloheximide protein synthesis inhibition counterscreen | max response, % | 300,000 compounds, 12% hits | AID 2314, 2010; in the data active means max response mostly above about 13%, no sharp cut-off; inactive means mostly below about 14%; further: read at 38.3 µM for the half of the compounds with a filed dose; 0% is about no effect
LmPK inh – qHTS Assay for Inhibitors of Leishmania Mexicana Pyruvate Kinase (LmPK); Q27686; purified LmPK, Kinase-Glo ATP luminescence, 1 h; Potency, µM (series often up to 57.5 µM), inactives show at the top dose activity change, negative = inhibition, hits mostly inhibitors; 290,000 compounds, 0.37% hits; further: potency means the concentration at half of the fitted maximal effect; on the % scale 0 is the no-effect control and ±100 the full control effect
Target sequence (Q27686 whole entry, looked up): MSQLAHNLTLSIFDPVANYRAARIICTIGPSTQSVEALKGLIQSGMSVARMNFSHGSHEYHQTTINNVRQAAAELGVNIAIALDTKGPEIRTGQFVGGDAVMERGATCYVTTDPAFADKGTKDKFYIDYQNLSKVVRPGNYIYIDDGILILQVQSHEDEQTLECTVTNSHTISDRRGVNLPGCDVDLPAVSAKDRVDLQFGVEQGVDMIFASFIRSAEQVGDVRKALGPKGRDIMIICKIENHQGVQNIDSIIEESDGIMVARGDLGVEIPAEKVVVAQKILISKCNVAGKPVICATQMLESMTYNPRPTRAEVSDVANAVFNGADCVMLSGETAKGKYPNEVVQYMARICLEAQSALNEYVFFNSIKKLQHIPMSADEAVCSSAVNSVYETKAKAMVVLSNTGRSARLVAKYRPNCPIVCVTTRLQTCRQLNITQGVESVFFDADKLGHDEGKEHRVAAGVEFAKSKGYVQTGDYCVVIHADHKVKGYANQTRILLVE
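ATP generated from ADP (0.1 mM) and PEP (0.5 mM) by 0.1 nM LmPK over 1 h at room temperature (pH 7.2 imidazole buffer) was detected by coupled luciferase luminescence. Values were normalized to uninhibited and no-enzyme wells.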
NS1 function inh – qHTS Assay for Inhibitors of Influenza NS1 Protein Function | Potency, µM (highest dose often 46.1 µM), without a hit: at the highest dose activity, positive = more growth | 270,000 compounds, 0.4% hits; calls by dose curve; further: potency means the concentration at half of the fitted maximal effect; actives are rising curves; nearly all actives have a fitted effect of over 50% in size
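S. cerevisiae expressing influenza A NS1, grown in glucose, washed, then diluted 1:100 into pH 6.0 -URA galactose medium with 23 nl compound. Growth recovery read as OD600; NS1-free strain serves as control.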
Tb PYK inh – qHTS of Trypanosoma Brucei Inhibitors. pyruvate kinase (Trypanosoma brucei), Q57TT1. TbPYK enzyme, Kinase-Glo Plus ATP luminescence, 45 min. 410,000 compounds, 0.12% hits. AID 624173, 2012. Potency, µM (titrated, usually from 76.8 µM), for inactives: top-dose activity, negative = inhibition, usual class: inhibitors; further: potency means the concentration at half of the fitted maximal effect; on the % scale 0 is the no-effect control and ±100 the full control effect; nearly all actives have a fitted effect of over 50% in size
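Enzyme and substrate buffer are dispensed first and compound is pin-transferred. ADP at 130 uM final then starts the reaction, which runs 45 min at room temperature. Detection reagent is added for 10 min before luminescence is imaged.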
Numbers without * were called inactive; ! = a repeat was not active. The sample as a whole holds a higher share of hits than the screen did. Unless noted, the call rests on the fitted dose curve; in most records, active means well fitted curve in the direction sought with a large enough effect; inconclusive means small, poorly fitted or top-dose-only effect, or another doubt; inactive means no such curve, though single readings can be large; an effect the other way counts as inactive or inconclusive.

For COc1ccc(OC)c(S(=O)(=O)NCc2cn3cccc(C)c3n2)c1 the results were Shiga toxin inh -3, SARS PLpro yeast 19%, Cycloheximide cs 0, LmPK inh 0%, NS1 function inh -4% and Tb PYK inh -7%.
C/C(=N/N=C(\C)c1ccccc1O)c1ccccc1O was read as Shiga toxin inh 38*, SARS PLpro yeast -1%, Cycloheximide cs 24*, LmPK inh -1%, NS1 function inh 4% and Tb PYK inh -8%.
N.N.N.N.N.N.N.N.N.N.N.N.N.N.O.O.[Cl-].[Cl-].[Cl-].[Cl-].[Cl-].[Cl-].[Ru].[Ru].[Ru] was read as NS1 function inh -44%.
For COC(=O)c1c(C)n(Cc2ccc3c(c2)OCO3)c2ccc(O)cc12 the results were Shiga toxin inh 11, SARS PLpro yeast -9%, Cycloheximide cs 16*, LmPK inh -4%, NS1 function inh -61% and Tb PYK inh -11%.
Screening CS(=O)(=O)Nc1cccc(C(=O)OCCCOc2ccc(F)cc2)c1 returned Shiga toxin inh -3, SARS PLpro yeast -1%, Cycloheximide cs -2, LmPK inh 8%, NS1 function inh -4% and Tb PYK inh 3%.
For CC(c1ccccc1)n1c(Cn2ncc3ccccc3c2=O)n[nH]c1=S (stereo not drawn) the results were Shiga toxin inh -3, SARS PLpro yeast 1%, Cycloheximide cs 0, LmPK inh -6% and Tb PYK inh inconclusive.
For O=C(Nc1nccs1)c1ccc(-c2ccccc2[N+](=O)[O-])o1 the results were Shiga toxin inh 106*, SARS PLpro yeast -10%, Cycloheximide cs 54*, LmPK inh 3%, NS1 function inh -26% and Tb PYK inh -10%.
For Cc1ccc(C(=O)NCc2ccc3c(c2)OCO3)cc1Cl the results were Shiga toxin inh 40, SARS PLpro yeast -5%, Cycloheximide cs 18*, LmPK inh -4%, NS1 function inh -9% and Tb PYK inh 1%.
For Cc1ccccc1-n1nc2c(c1NC(=O)C1CC1)CS(=O)(=O)C2 the results were Tb PYK inh -11%.
Screening O=C(CCSCc1ccccc1Cl)N1CCN(c2ccccn2)CC1 returned Shiga toxin inh 44*, SARS PLpro yeast -2%, Cycloheximide cs 41*, LmPK inh 3%, NS1 function inh -18% and Tb PYK inh 2%.
Cc1ccc(C(=O)N2CCC3(CC2)NCCc2[nH]cnc23)cc1C was read as Shiga toxin inh 22, SARS PLpro yeast -1%, Cycloheximide cs -3, LmPK inh -1%, NS1 function inh -7% and Tb PYK inh -4%.
COc1ccccc1OCc1nnc(SCC(=O)Nc2ccc(N3CCOCC3)cc2)n1C was read as Shiga toxin inh -4, SARS PLpro yeast 1%, Cycloheximide cs 8, LmPK inh -2%, NS1 function inh -10% and Tb PYK inh -2%.
COc1cc(C2CC(=O)Nc3c2c(=O)n(C)c2ncnn32)cc(OC)c1OC (stereo not drawn) was read as Tb PYK inh 8%.
O=C(NNC(=O)C1C2CCC(C2)C1C(=O)O)c1cccc(Cl)c1 (stereo not drawn) was read as Shiga toxin inh 58, SARS PLpro yeast -1%, Cycloheximide cs 19*, LmPK inh -4%, NS1 function inh -1% and Tb PYK inh -4%.
N/C(=N\OC(=O)c1cc(Cl)ccc1Cl)c1ccncc1 was read as Shiga toxin inh 74*, SARS PLpro yeast -1%, Cycloheximide cs 27*, LmPK inh -2%, NS1 function inh 2% and Tb PYK inh 0%.
Screening O=C(NCCc1ccc(F)cc1)Nc1ccc2c(c1)OCO2 returned Shiga toxin inh 58*, SARS PLpro yeast -1%, Cycloheximide cs 48*, LmPK inh -2%, NS1 function inh -4% and Tb PYK inh -30%.
For O=C(NC1=NCCS1)c1ccc(C(F)(F)F)cc1 the results were Shiga toxin inh 96*, SARS PLpro yeast -2%, Cycloheximide cs 34*, LmPK inh -4%, NS1 function inh -2% and Tb PYK inh 4%.
For Cc1ccsc1/C=N/Nc1nc(Cl)c(Cl)cc1Cl the results were Shiga toxin inh 45, SARS PLpro yeast 1%, Cycloheximide cs 41*, LmPK inh -2%, NS1 function inh -2% and Tb PYK inh 1%.
`C/C(=N/NC(=O)c1ccccc1)C1=C(O)CC(C)(C)CC1=O` gave Shiga toxin inh -12, SARS PLpro yeast 0%, Cycloheximide cs -1, LmPK inh 8%, NS1 function inh -6% and Tb PYK inh 2%.
For O=C(O)c1cc(NN=C2c3ccccc3-c3ccccc32)ccc1Cl the results were Shiga toxin inh 20, SARS PLpro yeast -6%, Cycloheximide cs 8, LmPK inh 7%, NS1 function inh -55% and Tb PYK inh -1%.
O=C(Nc1nc2c(F)cc(F)cc2s1)C1CC1 was read as Shiga toxin inh 85*, SARS PLpro yeast -1%, Cycloheximide cs 44*, LmPK inh 1%, NS1 function inh -31% and Tb PYK inh 4%.
O=C(O)[C@H](Cc1ccc(O)c([N+](=O)[O-])c1)N1C(=O)c2ccccc2C1=O was read as NS1 function inh -8%.
COc1ccc(NC(=O)C(=O)NCC(=O)Nc2cc(OC)ccc2OC)cc1 was read as Shiga toxin inh 4, SARS PLpro yeast -1%, Cycloheximide cs 2, LmPK inh 8%, NS1 function inh 15% and Tb PYK inh -20%.
For COc1ccccc1/C=C\C=N\NC(=O)c1ccco1 the results were Shiga toxin inh 153*, SARS PLpro yeast -1%, Cycloheximide cs 39*, LmPK inh 0%, NS1 function inh 0% and Tb PYK inh 1%.
For Nc1ccccc1C#Cc1ccccc1 the results were Shiga toxin inh 88*, SARS PLpro yeast -8%, Cycloheximide cs 64*, LmPK inh -12%, NS1 function inh -10% and Tb PYK inh -3%.
Cc1cccc(-n2c(C)cc(/C=N\NC(=O)c3ccco3)c2C)c1 was read as Shiga toxin inh 96*, SARS PLpro yeast 0%, Cycloheximide cs 35*, LmPK inh -1%, NS1 function inh -2% and Tb PYK inh -7%.
For CC(C)(C)C(=O)Nc1cccc(-c2nnc(-c3cccc(NC(=O)C(C)(C)C)c3)o2)c1 the results were Shiga toxin inh 10, SARS PLpro yeast 13%, Cycloheximide cs 1, LmPK inh 6%, NS1 function inh -2% and Tb PYK inh 7%.
COc1cc(OC)cc(-c2cc3ccc(OC)cc3cn2)c1 was read as SARS PLpro yeast 0% and Tb PYK inh inconclusive.
Screening CN1CCCC(C(=O)c2ccc(-c3ccccc3)cc2)C1 (stereo not drawn) returned Shiga toxin inh 34*, SARS PLpro yeast 6%, Cycloheximide cs 23*, LmPK inh -2%, NS1 function inh 14% and Tb PYK inh -17%.
Nc1nc(CSc2ncccn2)nc(Nc2ccccc2)n1 was read as Shiga toxin inh 139*, SARS PLpro yeast 3%, Cycloheximide cs 62*, LmPK inh 2%, NS1 function inh -4% and Tb PYK inh 2%.
`Cn1c(=NC(=O)c2ccccc2[N+](=O)[O-])sc2cccc(F)c21` gave Shiga toxin inh 162*, SARS PLpro yeast 0%, Cycloheximide cs 63*, LmPK inh -2%, NS1 function inh 7% and Tb PYK inh 2%.
